The text below walks through data of PubChem BioAssay (NCI).

This is part of a sample that, as a whole, favours compounds with a hit. Of some 83,000 tested, about 20% had one in any assay.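 Plates (96-well) were seeded with cells, treated with compound at one concentration, and incubated for 48 hours before percent growth was determined.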 Unmarked numbers belong to inactive results. Activity calls are given as the source filed them. The calls were made as follows: active = growth percent below 10; inactive = the rest.

Test in all cases: NCI-60 one-dose screen, 48 h (100 = growth as untreated, 0 = no growth, -100 = all killed)
For experiment [1], the system named is SR leukemia. The following applies: 10 µM unless noted.
Experiment [2] concerns OVCAR-8 ovarian. To be noted: 10 µM unless noted.
The test system of experiment [3] is OVCAR-5 ovarian. The following applies: 10 µM unless noted.
For experiment [4], the system named is OVCAR-4 ovarian. The following applies: 10 µM unless noted.
The subject of experiment [5] is SK-OV-3 ovarian. To be noted: 10 µM unless noted.
Experiment [6] has as its system IGROV1 ovarian. The following applies: 10 µM unless noted.
In experiment [7] the test system is OVCAR-3 ovarian. To be noted: 10 µM unless noted.
Experiment [8] relates to HS 578T breast. The following applies: 10 µM.
Experiment [9] deals with NCI/ADR-RES ovarian. The following applies: 10 µM unless noted.
Experiment [10] deals with RPMI-8226 leukemia. The following applies: 10 µM unless noted.

Turning to `O=CC(OC(=O)c1ccccc1)C(OC(=O)c1ccccc1)C(COC(c1ccccc1)(c1ccccc1)c1ccccc1)OC(=O)c1ccccc1` (stereo unspecified), the growth in [1] is -12.9% (active); in experiment [2] it was -17.6% (active); in [3] it was 61%; in [4], 89.9%; in [5], 98.8%; in [6], -38.5% (active). Moreover, the results for the growth in experiment [7], in experiment [8] and in experiment [9] were 21.4%, 51.8% and 92.8%, respectively.
Turning to `CC1CCC(n2cnc3c(Cl)ncnc32)O1` (stereo unspecified), the growth in [1] is 104%; in experiment [2], 91.4%; in experiment [3], 93.9%; in experiment [4], 104%; in experiment [5], 98.6%; in experiment [6], 61.7%. For the same molecule, the values for the growth in experiment [7], in [8] and in experiment [9] were 97.1%, 88.1% and 101%, respectively.
Turning to `CCOC(=O)c1sc(NC(=O)COc2ccc(/C=C3\Cc4ccc(Cl)cc4C3=O)cc2)nc1C`, the growth in experiment [1] is 103%; in [10], 96.1%; in [3], 111%; in experiment [4] it was 112%; in experiment [5] it was 110%; in experiment [7], 113%. Also, the growth in experiment [8] is 116%; in experiment [9], 93.9%.
For the molecule `CC(=O)OC1Oc2ccccc2-c2oc(=O)c(-c3cc4ccc(N(C)C)cc4oc3=O)cc21` (stereo unspecified), the growth in experiment [1] was -19.9% (active); in experiment [10] it was -20.5% (active); in [2] it was 37.1%; in experiment [3], 26.3%; in experiment [4] it was 39.1%; in experiment [5], 48.1%. In addition, the growth in experiment [7] is 43%; in experiment [8] it was -3.16% (active); in experiment [9], 38.9%.
Take `O=C(Nc1ccc(C(=O)Nc2ccc(C3=NCCCN3)cc2)cc1)Nc1ccc(C2=NCCCN2)cc1`: the growth was 44.5% in [1]; 57.4% in experiment [2]; 93.2% in experiment [3]; 65.5% in experiment [4]; 97.8% in experiment [5]; 99.7% in experiment [6]. For the same molecule, the growth in [7] was 103%; in experiment [8], 91.3%; in experiment [9] it was 86.5%.
As to `NC1(c2ccc(-c3nc4ccn5c(=O)[nH]nc5c4cc3-c3ccccc3)cc2)CCC1`, the growth was -23.4% (active) in experiment [1]; 24.7% in experiment [10]; 51.9% in [2]; 60.5% in experiment [3]; 63.2% in [4]; 3.19% (active) in [5]. Further, the growth was 12.6% in [6], 39.7% in [7] and 56.8% in experiment [9].
With `O=C(Nc1ccc(C2=NCCCN2)cc1)c1ccc(C(=O)Nc2ccc(C3=NCCCN3)cc2)nc1`, the growth was 85.2% in experiment [1]; 112% in experiment [2]; 95.1% in experiment [3]; 102% in [4]; 106% in experiment [5]; 107% in [6]. The growth in experiment [7] was 101%; in experiment [8] it was -26.5% (active); in experiment [9], 102%.
Turning to `COC(=O)c1[nH]cnc1/N=N/N(C)CCO`, the growth in [1] is 75.4%; in experiment [2], 109%; in [3], 92.9%; in experiment [4], 105%; in experiment [5], 98.3%; in experiment [6] it was 109%. Also, the growth in experiment [7] was 99%; in [8], -26.7% (active); in experiment [9], 95.9%.
Consider `Nc1cc2c(cc1Br)-c1c(C(=O)O)cccc1C2O` (stereo unspecified), for which the growth in experiment [1] was 109%; in experiment [2] it was 107%; in experiment [3], 102%; in [4], 103%; in [5] it was 110%; in experiment [6] it was 98.6%. The growth was 147% in experiment [7], 143% in experiment [8] and 118% in experiment [9].
Turning to `COC(=O)[C@@H](C)CNS(=O)(=O)N(c1cc(C(F)(F)F)cc(C(F)(F)F)c1)C1CCN(Cc2ccc(F)cc2)CC1`, the growth is 26.7% in experiment [1]; 67.3% in experiment [2]; 76.1% in [3]; 73.4% in experiment [4]; 76.2% in experiment [5]; 54.7% in experiment [6]. In addition, the results for the growth in experiment [7], in experiment [8] and in [9] were 56.7%, 90.7% and 51%, respectively.
As for `CCCC(=O)OCC1OC(n2cnc3c(=S)nc(N)[nH]c32)C(OC(=O)CCC)C1OC(=O)CCC` (stereo unspecified), the growth was 6.99% (active) in experiment [1]; 6.16% (active) in experiment [2]; 38.4% in [3]; 20.6% in [4]; 5.91% (active) in experiment [5]; 51% in experiment [6]. Also, the growth in experiment [7] was 6.47% (active); in [8], 29.9%; in experiment [9], 40.2%.
For the molecule `O=C(NC1CCNCC1)c1[nH]ncc1NC(=O)c1c(Cl)cccc1Cl`, the growth is 2.12% (active) in [1]; 1.32% (active) in experiment [10]; 9% (active) in [2]; 9.52% (active) in experiment [3]; 8.44% (active) in experiment [4]; 7.3% (active) in experiment [5]. The growth is 10.2% in experiment [6], 4.35% (active) in experiment [7] and 85% in experiment [9].
Take `CCc1ccc(/C=C/c2ccc(O)c3ncccc23)[n+](C)c1`: the growth in [1] is 7.25% (active); in experiment [2], -12.1% (active); in experiment [3] it was 40.9%; in [4], 35.9%; in experiment [5], 76.7%; in experiment [6], 33.4%. Further, the results for the growth in [7], in [8] and in [9] were -11.4% (active), 23.1% and 73.4%, respectively.
In the case of `CC(C)Nc1cc(-c2c[nH]c(C(=O)N[C@H](CO)c3cccc(Cl)c3)c2)c(Cl)cn1`, the growth in experiment [1] was 23.9%; in [10], 21.8%; in experiment [2], 35%; in experiment [3], 19.5%; in [4] it was 42.2%; in [5], 23.3%. The growth in experiment [6] is 18.4%; in experiment [7] it was 75.9%; in experiment [9], 47.9%.
Regarding `CC(=Nc1ccccc1)C1=C(O)C(Cc2ccc(O)cc2)NC1=O` (stereo unspecified), the growth in [1] is -9.58% (active); in experiment [2], -53.5% (active); in [3] it was 32.1%; in [4], 36.6%; in experiment [5], 23%; in [6], 17.8%. The growth in experiment [7] was -63.2% (active); in experiment [8], -27.2% (active); in [9], -13.4% (active).
For the molecule `O=C(COc1cccc(/C=C2\Cc3ccc(Cl)cc3C2=O)c1)Nc1nccs1`, the growth was 48% in [1]; 54.6% in experiment [10]; 102% in experiment [3]; 81.6% in [4]; 96% in experiment [5]; 89.6% in [7]. For the same molecule, the growth is 105% in [8] and 76.6% in [9].
Turning to `ClCc1ccc(-c2ccc(Cn3cnc4nc(Cl)nc(Cl)c43)cc2)cc1`, the growth was -37.1% (active) in experiment [1]; -55.8% (active) in experiment [10]; -72.1% (active) in experiment [2]; -11.1% (active) in experiment [3]; 46.6% in experiment [4]; 72.5% in experiment [5]. For the same molecule, the growth in [6] is 21%; in experiment [7] it was -77.6% (active); in experiment [9], 24.8%.
